According to PubChem BioAssay (Tox21):
Records with an inconclusive call do not appear. The source made the active and inactive calls. Unless noted, the call rests on the fitted dose curve; in most records, active means well fitted curve in the direction sought with a large enough effect in the repeat runs; inconclusive means weak or mixed curves; inactive means no such curve, though single readings can be large; an effect the other way counts as inactive or inconclusive.

Tests used:
[1] = qHTS assay for small molecule agonists of the p53 signaling pathway (AID 651631; calls by dose curve; further: nearly all actives have a fitted effect of over 15% in size)
How it was run: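 Beta-lactamase reporter activity under p53 response elements was quantified in HCT-116 cells by FRET fluorescence, following 16 h incubation with test compounds at 37 °C and 2 h substrate development at room temperature.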

[2] = qHTS assay for small molecules that induce genotoxicity in human embryonic kidney cells expressing luciferase-tagged ATAD5 (AID 651632); further: nearly all actives have a fitted effect of over 15% in size
How it was run: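 Test compounds were delivered by pin tool onto HEK293T reporter cells (2,000/well) expressing ATAD5 fused to luciferase. After 16 hr at 37C, 5% CO2, Amplite was added for 30 min at room temperature and luminescence was measured.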

[3] = qHTS assay for small molecule agonists of the p53 signaling pathway - cell viability (AID 651633; calls by dose curve;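 further: p53RE-bla HCT reporter cells with a stable beta-lactamase p53 reporter; series mostly up to about 83 µM; nearly all actives have a fitted effect of over 30% in size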)
How it was run: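 p53RE-bla cells were treated with compound for 16 hours at 37 C. Cytotoxicity was then measured as CellTiter-Glo luminescence after 30 min at room temperature.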

[4] = qHTS assay for small molecules that induce genotoxicity in human embryonic kidney cells expressing luciferase-tagged ATAD5 - cell viability (AID 651634; calls by dose curve; further: nearly all actives have a fitted effect of over 25% in size)
How it was run: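 Quantitative high-throughput format. HEK293T cells expressing ATAD5 fused to luciferase were plated at 2,000 cells/well and treated 15.5 hr with compound versus DMSO. Viability was determined by fluorescent live-cell protease substrate, 30 min at 37C.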

[5] = qHTS assay for small molecule disruptors of the mitochondrial membrane potential - cell viability (AID 720634; calls by dose curve;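 further: human HepG2 liver cancer cells; series mostly up to about 83 µM; nearly all actives have a fitted effect of over 20% in size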)
How it was run: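 Same-well counter-screen: following the MMP dye addition, CellTiter-Glo was added to 1 hr compound-treated HepG2 cells and luminescence read after 30 min at room temperature.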

[6] = qHTS assay for small molecule disruptors of the mitochondrial membrane potential (AID 720635)
How it was run: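 HepG2 cells exposed to compound 1 hr at 37C, then Mito-MPS dye 30 min. Ratio read of aggregate (540/590 nm) versus monomer (490/535 nm) fluorescence.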

[7] = qHTS assay to test for compound auto fluorescence at 590 nm (red) in HepG2 cells (AID 720674)
How it was run: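 Seeding: 2,000 HepG2 cells/well, MEM/10% FBS, overnight 37 C. Dosing: compound vs DMSO. Incubation: 1 hr, 37 C, 5% CO2. Read: fluorescence 540 ex/590 em, Rose Bengal sodium as red reference.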

[8] = qHTS assay to test for compound auto fluorescence at 535 nm (green) in HepG2 cells (AID 720675)
[9] = qHTS assay to test for compound auto fluorescence at 460 nm (blue) in HEK293 cells (AID 720678)
How it was run: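 Triamterene serves as the blue fluorophore standard. Compound signal at 405/460 nm is read in HEK293 wells (2,000 cells, 10% dialyzed FBS) after overnight treatment at 37C.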

[10] = qHTS assay to test for compound auto fluorescence at 590 nm (red) in HEK293 cells (AID 720679)
How it was run: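 We plated HEK293 cells in 10% dialyzed FBS medium, let them adhere for 4-5 hr, then added 23 nL compound. Overnight at 37C and 5% CO2 preceded fluorescence measurement at 540/590nm.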

[11] = qHTS assay to test for compound auto fluorescence at 535 nm (green) in HEK293 cells (AID 720680)
[12] = qHTS assay to test for compound auto fluorescence at 460 nm (blue) in HEK293 cell free culture (AID 720681)
How it was run: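 Compounds were added to cell-free DMEM with 10% FBS and fluorescence read directly. The blue channel used 405 nm excitation and 460 nm emission, with triamterene as the reference fluorophore.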

[13] = qHTS assay to test for compound auto fluorescence at 535 nm (green) in HEK293 cell free culture (AID 720682)
How it was run: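 Each library compound, or DMSO control, is added by pintool to medium alone, comprising DMEM and 10% FBS. Emission at 535 nm following 485 nm excitation is quantified against fluorescein.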

[14] = qHTS assay to test for compound auto fluorescence at 590 nm (red) in HEK293 cell free culture (AID 720683)
How it was run: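 Cell-free wells of DMEM with 10% FBS received compound, and intrinsic fluorescence was read at excitation/emission 540/590 nm. Values expressed as equivalence to Rose Bengal sodium.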

[15] = qHTS assay to test for compound auto fluorescence at 590 nm (red) in HepG2 cell free culture (AID 720684)
How it was run: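 Auto fluorescence equivalency versus Rose Bengal sodium, red channel Ex/Em 540/590 nm; compounds in cell-free MEM/10% FBS; DMSO vehicle control.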

[16] = qHTS assay to test for compound auto fluorescence at 460 nm (blue) in HepG2 cell free culture (AID 720685)
How it was run: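 Cell-free plates of MEM plus 10% FBS received 23 nL compound or DMSO vehicle; blue-channel (405/460 nm) intensity scored against triamterene as reference fluorophore.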

[17] = qHTS assay to test for compound auto fluorescence at 535 nm (green) in HepG2 cell free culture (AID 720686)
[18] = qHTS assay to test for compound auto fluorescence at 460 nm (blue) in HepG2 cells (AID 720687)
How it was run: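 HepG2 cells in MEM with 10% FBS, attached overnight at 37 C, were exposed to compound or DMSO for 1 hr at 37 C, 5% CO2. Blue fluorescence was read at 405/460 nm, with triamterene as reference fluorophore.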

[19] = molecular target: Glucocorticoid receptor (Homo sapiens) (UniProt P04150); test: qHTS assay to identify small molecule agonists of the glucocorticoid receptor (GR) signaling pathway (AID 720691; active means well fitted activation curve with a large enough effect in the signal ratio in the repeat runs, not every such curve was filed as active; the % refers to the signal ratio)
How it was run: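 A HeLa cervical cancer line expressing GR and a glucocorticoid response element-driven beta-lactamase gene is treated with compounds for 18 h; LiveBLAzer B/G FRET substrate is then applied and fluorescence read.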

[20] = molecular target: Glucocorticoid receptor (Homo sapiens) (UniProt P04150); test: qHTS assay to identify small molecule antagonists of the glucocorticoid receptor (GR) signaling pathway (AID 720692; active means well fitted inhibition curve with a large enough effect in the signal ratio in the repeat runs, not every such curve was filed as active; the % refers to the signal ratio)
How it was run: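 GRE-bla HeLa line, dex-stimulated (5 nM final). Compound exposure 18 h, 37 C. Beta-lactamase FRET read after 2 h RT substrate.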

Measured: Potency

Sequence of Glucocorticoid receptor (Homo sapiens) (P04150 whole entry, looked up): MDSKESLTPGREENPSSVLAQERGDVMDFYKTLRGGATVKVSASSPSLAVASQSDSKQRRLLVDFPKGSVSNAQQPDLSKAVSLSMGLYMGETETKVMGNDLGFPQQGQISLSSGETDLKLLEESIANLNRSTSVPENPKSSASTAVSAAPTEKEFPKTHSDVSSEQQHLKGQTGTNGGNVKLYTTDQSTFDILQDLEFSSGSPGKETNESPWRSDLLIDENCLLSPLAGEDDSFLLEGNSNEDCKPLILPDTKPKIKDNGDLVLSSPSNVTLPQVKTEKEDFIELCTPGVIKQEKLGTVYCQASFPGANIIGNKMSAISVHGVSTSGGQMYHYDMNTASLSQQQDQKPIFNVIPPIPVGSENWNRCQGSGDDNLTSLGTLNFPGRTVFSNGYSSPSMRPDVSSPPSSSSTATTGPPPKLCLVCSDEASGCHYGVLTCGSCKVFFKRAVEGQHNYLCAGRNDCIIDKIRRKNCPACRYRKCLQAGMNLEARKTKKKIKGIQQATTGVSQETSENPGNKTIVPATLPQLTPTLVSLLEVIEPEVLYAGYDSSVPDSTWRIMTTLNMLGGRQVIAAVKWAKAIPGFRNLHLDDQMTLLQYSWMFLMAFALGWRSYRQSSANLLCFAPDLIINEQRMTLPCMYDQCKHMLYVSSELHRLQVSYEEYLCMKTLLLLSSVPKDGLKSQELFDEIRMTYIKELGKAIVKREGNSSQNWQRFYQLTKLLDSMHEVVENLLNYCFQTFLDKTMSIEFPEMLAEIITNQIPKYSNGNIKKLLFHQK

CCOCCOCCOC(C)=O
inactive: [1] | [2] | [3] | [4] | [5] | [6] | [7] | [8] | [9] | [10] | [11] | [12] | [13] | [14] | [15] | [16] | [17] | [18] | [19] | [20]

CC(C)(C)OC(=O)c1ccccc1C(=O)O
inactive: [1] | [2] | [3] | [4] | [5] | [6] | [7] | [8] | [9] | [10] | [11] | [12] | [13] | [14] | [15] | [16] | [17] | [18]

C=CCn1cc[n+](C)c1
inactive: [1] | [2] | [3] | [4] | [5] | [6] | [7] | [8] | [9] | [10] | [11] | [12] | [13] | [14] | [15] | [16] | [17] | [18] | [19] | [20]

CCCC(C)C(O)CC (centres undefined)
inactive: [1] | [2] | [3] | [4] | [5] | [6] | [7] | [8] | [9] | [10] | [11] | [12] | [13] | [14] | [15] | [16] | [17] | [18] | [19] | [20]

CC1(C)C(=O)C(C)(C)C1=O
inactive: [1] | [2] | [3] | [4] | [5] | [6] | [7] | [8] | [9] | [10] | [11] | [12] | [13] | [14] | [15] | [16] | [17] | [18]

COC(=O)/C=C(\C)CCC=C(C)C
inactive: [1] | [2] | [3] | [4] | [5] | [6] | [7] | [8] | [9] | [10] | [11] | [12] | [13] | [14] | [15] | [16] | [17] | [18]

CCCC(=O)C(CC)Sc1ccoc1C (centres undefined)
inactive: [1] | [2] | [3] | [4] | [5] | [6] | [7] | [8] | [9] | [10] | [11] | [12] | [13] | [14] | [15] | [16] | [17] | [18]

CC(O)C(CO)C(C)O (centres undefined)
inactive: [1] | [2] | [3] | [4] | [5] | [6] | [7] | [8] | [9] | [10] | [11] | [12] | [13] | [14] | [16] | [17] | [18] | [19] | [20]

COc1cc(OC)cc(OC)c1
inactive: [1] | [2] | [3] | [4] | [5] | [6] | [8] | [9] | [11] | [12] | [13] | [14] | [15] | [16] | [17] | [18]

CSC(=O)c1cccc2nnsc12
inactive: [1] | [2] | [3] | [4] | [5] | [6] | [7] | [8] | [9] | [10] | [11] | [12] | [13] | [14] | [15] | [16] | [17] | [18] | [20]

C/C(Cl)=C/CCl
inactive: [1] | [2] | [3] | [4] | [5] | [6] | [7] | [8] | [9] | [10] | [11] | [12] | [13] | [14] | [16] | [17] | [18]

OCCC(F)(F)C(F)(F)C(F)(F)C(F)(F)C(F)(F)C(F)(F)F
inactive: [1] | [2] | [3] | [4] | [5] | [6] | [7] | [8] | [9] | [11] | [12] | [13] | [14] | [15] | [16] | [17] | [18] | [19] | [20]

O=Cc1ccc(C(=O)O)cc1
inactive: [1] | [2] | [3] | [4] | [5] | [6] | [7] | [8] | [9] | [11] | [12] | [13] | [14] | [15] | [16] | [17] | [18] | [19] | [20]

CCOC(=O)CC(C(C)=O)C(C)=O
inactive: [1] | [2] | [3] | [4] | [5] | [6] | [7] | [8] | [9] | [10] | [11] | [12] | [13] | [14] | [16] | [17] | [18] | [19]
